Experimental data reported in PubChem BioAssay (NCATS).
Results filed as inconclusive are left out. Activity calls are given as the source filed them. Calls follow the shape of the dose curve; as a rule, active = well fitted inhibition curve with a large enough effect; inconclusive = small, poorly fitted or top-dose-only effect; inactive = flat fitted curve, though single readings scatter.

Assays:
Experiment in all cases: qHTS profiling for inhibitors of Plasmodium falciparum proliferation (AID 504749); also: nearly all actives have a fitted effect of over 60% in size
Conditions in all cases: P. falciparum in erythrocytes, SYBR Green DNA, 72 h; series mostly up to 28.7 µM
[1] = test system: DIV30
Procedure, shortened: (§1)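 SYBR Green fluorescence (ex 485 nm, em 535 nm) reports parasite DNA after 72 h compound exposure of infected red cells at 0.3% parasitemia, 2.5% hematocrit; signal normalized to 0.29 uM artemisinin and vehicle wells.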

[2] = test system: Dd2
Procedure, shortened: as §1

[3] = test system: ECU
Procedure, shortened: as §1

[4] = test system: FAB9
Procedure, shortened: as §1

[5] = test system: GB4
Procedure, shortened: as §1

[6] = test system: HB3
Procedure, shortened: as §1

[7] = test system: ICS
Procedure, shortened: as §1

[8] = test system: JCK
Procedure, shortened: as §1

[9] = test system: N140
Procedure, shortened: as §1

[10] = test system: P93_24
Procedure, shortened: as §1

[11] = test system: P94_40
Procedure, shortened: as §1

[12] = test system: PAD
Procedure, shortened: as §1

[13] = test system: PC15
Procedure, shortened: as §1

[14] = test system: PC26
Procedure, shortened: as §1

[15] = test system: PC49
Procedure, shortened: as §1

[16] = test system: SC27B
Procedure, shortened: as §1

[17] = test system: TAB109
Procedure, shortened: as §1

[18] = test system: TAB113
Procedure, shortened: as §1

[19] = test system: TAB165
Procedure, shortened: as §1

[20] = test system: W2
Procedure, shortened: as §1

Measured: Potency

CS(=O)(=O)OCC(O)C(O)COS(C)(=O)=O (stereo not given)
inactive: [1] | [2] | [3] | [4] | [5] | [6] | [7] | [8] | [9] | [10] | [11] | [12] | [13] | [14] | [15] | [16] | [17] | [18] | [19]

OC[C@H]1O[C@@H]2O[C@H]3[C@H](O)[C@@H](O)[C@@H](O[C@H]4[C@H](O)[C@@H](O)[C@@H](O[C@H]5[C@H](O)[C@@H](O)[C@@H](O[C@H]6[C@H](O)[C@@H](O)[C@@H](O[C@H]7[C@H](O)[C@@H](O)[C@@H](O[C@H]1[C@H](O)[C@H]2O)O[C@@H]7CO)O[C@@H]6CO)O[C@@H]5CO)O[C@@H]4CO)O[C@@H]3CO
inactive: [1] | [2] | [3] | [4] | [5] | [6] | [7] | [8] | [9] | [10] | [11] | [12] | [13] | [14] | [15] | [16] | [17] | [18] | [19] | [20]

O=[n+]1ccn([O-])c2ccccc21
inactive: [1] | [2] | [3] | [4] | [5] | [6] | [7] | [8] | [9] | [10] | [11] | [12] | [13] | [14] | [15] | [16] | [17] | [18] | [19]

OC/C=C/c1ccccc1
inactive: [1] | [2] | [3] | [4] | [5] | [6] | [7] | [8] | [9] | [10] | [11] | [12] | [13] | [14] | [15] | [16] | [17] | [18] | [19]

O=C1c2ccccc2C(=O)C1c1ccc(F)cc1
inactive: [1] | [2] | [3] | [4] | [5] | [6] | [7] | [8] | [9] | [10] | [11] | [12] | [13] | [14] | [15] | [16] | [17] | [18] | [19]

C=CC(C)(O)CC/C=C(\C)CCC=C(C)C (stereo not given)
inactive: [1] | [2] | [3] | [4] | [5] | [6] | [7] | [8] | [9] | [10] | [11] | [12] | [13] | [14] | [15] | [16] | [17] | [18] | [19]

CC(=O)N[C@@H]1C(O[C@H]2O[C@H](C(=O)O)C(O)[C@H](O)[C@H]2O)[C@H](O)[C@@H](CO)O[C@H]1O[C@@H]1C(C(=O)O)O[C@@H](O[C@H]2[C@H](O)[C@@H](CO)OC(O)[C@@H]2NC(C)=O)[C@H](O)[C@H]1O (stereo not given in full)
inactive: [1] | [2] | [3] | [4] | [5] | [6] | [7] | [8] | [9] | [10] | [11] | [12] | [13] | [14] | [15] | [16] | [17] | [18] | [19] | [20]

CN[C@@H]1[C@H](O[C@H]2[C@H](O[C@H]3[C@H](O)[C@@H](O)[C@H](N=C(N)N)[C@@H](O)[C@@H]3N=C(N)N)O[C@@H](C)[C@]2(O)C=O)O[C@@H](CO)[C@H](O)[C@H]1O
inactive: [1] | [2] | [3] | [4] | [5] | [6] | [7] | [8] | [9] | [10] | [11] | [12] | [13] | [14] | [15] | [16] | [17] | [18] | [19] | [20]

Nc1ncnc2c1ncn2[C@H]1CC[C@@H](CO)O1
inactive: [1] | [2] | [3] | [4] | [5] | [6] | [7] | [8] | [9] | [10] | [11] | [12] | [13] | [14] | [15] | [16] | [17] | [18] | [19] | [20]

Nc1nc(=O)n([C@@H]2CS[C@H](CO)O2)cc1F
inactive: [1] | [2] | [3] | [4] | [5] | [6] | [7] | [8] | [9] | [10] | [11] | [12] | [13] | [14] | [15] | [16] | [17] | [18] | [19] | [20]

O=S(=O)(O)CC(S)CS (stereo not given)
inactive: [1] | [2] | [3] | [4] | [5] | [6] | [7] | [8] | [9] | [10] | [11] | [12] | [13] | [14] | [15] | [16] | [17] | [18] | [19] | [20]

CC1=CC(=O)NS(=O)(=O)O1
inactive: [1] | [2] | [3] | [4] | [5] | [6] | [7] | [8] | [9] | [10] | [11] | [12] | [13] | [14] | [15] | [16] | [17] | [18] | [19] | [20]

CC(=O)NCCCS(=O)(=O)O
inactive: [1] | [2] | [3] | [4] | [5] | [6] | [7] | [8] | [9] | [10] | [11] | [12] | [13] | [14] | [15] | [16] | [17] | [18] | [19] | [20]

O=C(O)c1ccc(OCCn2ccnc2)cc1
inactive: [1] | [2] | [3] | [4] | [5] | [6] | [7] | [8] | [9] | [10] | [11] | [12] | [13] | [14] | [15] | [16] | [17] | [18] | [19] | [20]

O=C(O)Cc1cc(I)c(Oc2ccc(O)c(I)c2)c(I)c1
inactive: [1] | [2] | [3] | [4] | [5] | [6] | [7] | [8] | [9] | [10] | [11] | [12] | [13] | [14] | [15] | [16] | [17] | [18] | [19] | [20]

COC1=C(OC)C(=O)C(C/C=C(\C)CC/C=C(\C)CC/C=C(\C)CC/C=C(\C)CC/C=C(\C)CC/C=C(\C)CC/C=C(\C)CC/C=C(\C)CC/C=C(\C)CCC=C(C)C)=C(C)C1=O
inactive: [1] | [2] | [3] | [4] | [5] | [6] | [7] | [8] | [9] | [10] | [11] | [12] | [13] | [14] | [15] | [16] | [17] | [18] | [19] | [20]

Cc1ccccn1
inactive: [1] | [2] | [3] | [4] | [5] | [6] | [7] | [8] | [9] | [10] | [11] | [12] | [13] | [14] | [15] | [16] | [17] | [18] | [19] | [20]

CCC(C)[C@@H](N)C(=O)O (stereo not given in full)
inactive: [1] | [2] | [3] | [4] | [5] | [6] | [7] | [8] | [9] | [10] | [11] | [12] | [13] | [14] | [15] | [16] | [17] | [18] | [19] | [20]

Oc1cc(O)cc(O)c1
inactive: [1] | [2] | [3] | [4] | [5] | [6] | [7] | [8] | [9] | [10] | [11] | [12] | [13] | [14] | [15] | [16] | [17] | [18] | [19] | [20]

Nc1ncnc2c1ncn2CCOCP(=O)(O)O
inactive: [1] | [2] | [3] | [4] | [5] | [6] | [7] | [8] | [9] | [10] | [11] | [12] | [13] | [14] | [15] | [16] | [17] | [18] | [19] | [20]

Cc1ncc[nH]1
inactive: [1] | [2] | [3] | [4] | [5] | [6] | [7] | [8] | [9] | [10] | [11] | [12] | [13] | [14] | [15] | [16] | [17] | [18] | [19] | [20]

O=C(O)/C=C/C(=O)Nc1ccc(S(=O)(=O)Nc2nccs2)cc1
inactive: [1] | [2] | [3] | [4] | [5] | [6] | [7] | [8] | [9] | [10] | [11] | [12] | [13] | [14] | [15] | [16] | [17] | [18] | [19] | [20]

CN1C(=O)OC(C)(C)C1=O
inactive: [1] | [2] | [3] | [4] | [5] | [6] | [7] | [8] | [9] | [10] | [11] | [12] | [13] | [14] | [15] | [16] | [17] | [18] | [19] | [20]

CCOc1ccc(S(=O)(=O)O)c2cccnc12
inactive: [1] | [2] | [3] | [4] | [5] | [6] | [7] | [8] | [9] | [10] | [11] | [12] | [13] | [14] | [15] | [16] | [17] | [18] | [19] | [20]

CC(C)CCCC(C)NC(C)C (stereo not given)
inactive: [1] | [2] | [3] | [4] | [5] | [6] | [7] | [8] | [9] | [10] | [11] | [12] | [13] | [14] | [15] | [16] | [17] | [18] | [19] | [20]

O=C1CCC(=O)N1CO
inactive: [1] | [2] | [3] | [4] | [5] | [6] | [7] | [8] | [9] | [10] | [11] | [12] | [13] | [14] | [15] | [16] | [17] | [18] | [19] | [20]

Cc1nc(NS(=O)(=O)c2ccc(N)cc2)nc(C)c1Br
inactive: [1] | [2] | [3] | [4] | [5] | [6] | [7] | [8] | [9] | [10] | [11] | [12] | [13] | [14] | [15] | [16] | [17] | [18] | [19] | [20]

[O]=[Bi][O][Bi]=[O]
inactive: [1] | [2] | [3] | [4] | [5] | [6] | [7] | [8] | [9] | [10] | [11] | [12] | [13] | [14] | [15] | [16] | [17] | [18] | [19] | [20]
